Screening results (PubChem BioAssay)
Only some compounds are listed: those with a hit (about 7.2% of all), similar ones and a draw of the others.
VLA-4 inh: inhibition in a human VLA-4 binding assay | VLA-4 expressing cells, ligand binding flow cytometry | inhibition, % (about 7 µM as worked out from the volumes in the protocol) | 330,000 compounds, 0.2% hits; in the data active means inhibition above about 50%
Target sequence (P13612 whole entry, looked up): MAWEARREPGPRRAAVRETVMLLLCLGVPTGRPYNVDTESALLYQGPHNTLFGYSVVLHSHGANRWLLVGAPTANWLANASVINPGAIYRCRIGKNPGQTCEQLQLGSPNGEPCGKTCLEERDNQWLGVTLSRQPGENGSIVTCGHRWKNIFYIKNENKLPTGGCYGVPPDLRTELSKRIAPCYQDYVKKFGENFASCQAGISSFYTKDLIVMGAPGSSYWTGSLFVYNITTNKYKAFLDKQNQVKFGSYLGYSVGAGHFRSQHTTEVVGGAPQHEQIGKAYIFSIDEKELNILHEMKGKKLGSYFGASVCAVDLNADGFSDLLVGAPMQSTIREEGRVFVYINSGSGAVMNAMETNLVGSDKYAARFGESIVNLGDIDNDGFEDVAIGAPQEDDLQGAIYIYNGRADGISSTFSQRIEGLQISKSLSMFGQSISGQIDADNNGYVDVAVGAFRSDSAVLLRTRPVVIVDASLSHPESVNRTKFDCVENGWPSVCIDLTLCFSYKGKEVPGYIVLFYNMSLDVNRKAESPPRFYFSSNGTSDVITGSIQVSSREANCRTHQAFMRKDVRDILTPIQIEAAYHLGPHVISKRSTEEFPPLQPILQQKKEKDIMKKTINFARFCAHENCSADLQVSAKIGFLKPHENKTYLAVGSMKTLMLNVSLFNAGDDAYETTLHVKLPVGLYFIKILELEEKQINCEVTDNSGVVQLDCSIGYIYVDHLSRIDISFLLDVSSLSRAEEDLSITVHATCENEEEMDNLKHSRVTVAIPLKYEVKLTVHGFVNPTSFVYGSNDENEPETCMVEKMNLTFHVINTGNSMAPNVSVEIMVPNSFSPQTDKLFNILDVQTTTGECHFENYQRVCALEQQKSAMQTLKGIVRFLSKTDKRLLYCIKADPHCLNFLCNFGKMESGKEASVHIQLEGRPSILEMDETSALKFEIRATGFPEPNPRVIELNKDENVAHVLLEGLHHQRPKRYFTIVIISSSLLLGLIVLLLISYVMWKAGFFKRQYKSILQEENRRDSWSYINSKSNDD
Efflux pump mplx: blocks antifungal efflux pumps in multiplex yeast assay. S. cerevisiae Candida pump triplex, Nile Red efflux. 330,000 compounds, 0.44% hits. inhibition, % at 10 µM;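 active means plate passing quality check with inhibition over a set limit, or well fluorescence over plate mean plus 4 SD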;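 further: Nile Red retained in pooled yeast measured as flow cytometry median fluorescence; 0% = buffer negative control and 100% = Enniatin B positive control; higher means more Nile Red kept so more efflux inhibition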
ALR inh: blocks human ALR sulfhydryl oxidase activity. P55789. 290,000 compounds, 3.8% hits. inhibition, % (test concentration not listed). purified ALR, DTT oxidation, H2O2 HRP-luminol luminescence. AID 485317;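 active means mean replicate inhibition above about 79%, with every replicate also reaching it, limit read from the data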
Bfl-1 A1 inh: inhibitors of the anti-apoptotic protein A1, read as caspase activation | MEF A1-2A-BIM cells, Caspase-Glo 3/7 luminescence, 3 h; percent of clofoctol response, vehicle zero | caspase activation, % (test concentration not listed) | 330,000 compounds, 0.066% hits | AID 2462;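 active means over half of replicate activation scores above 10%, or exactly half above 10 with the replicate mean above 10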
SUMO Mot1 rescue: SUMOylation pathway inhibition by Mot1-301 growth rescue; S. cerevisiae Mot1-301 growth rescue, ATP luminescence, 38.5C; percent above DMSO median, 100 means doubled; growth rescue, % at 18.8 µM; 320,000 compounds, 1% hits;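 active means every valid replicate shows activation above 250% relative to neutral control wells; inactive means the rest, any valid replicate at or below 250%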;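 further: OY570 slx delta 5 strain wells were the positive control but not used for scaling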
AHR activator: activators of human aryl hydrocarbon receptor. P35869. AHR-responsive luciferase reporter cells, luminescence. activation, % at 5 µM. 320,000 compounds, 2.5% hits; in the data active means activation above about 47%;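 further: 0% = vehicle wells and 100% = reference agonist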
Active calls of the source: *; ? = inconclusive; . = no result given.

SMILES	VLA-4 inh	Efflux pump mplx	ALR inh	Bfl-1 A1 inh	SUMO Mot1 rescue	AHR activator
Brc1ccc(CNc2ccc3ncccc3c2)cc1	-10	0	-127	-1	157	.
CC1Cc2nc(SCC(=O)N3CCc4ccccc43)n(C)c(=O)c2S1 (stereo not drawn)	4	0	98*	1	1	19
Cc1ccc(-n2sc3ccccc3c2=O)cc1S(=O)(=O)N1CCCCC1	-6	2.4*	.	-2	18	8
COc1ccc(-c2csc(-c3ccccc3)n2)c(OC)c1	15	0	-8	-8	15	37
CCOC1(OCC)C(c2ccc(N)cc2)C(C#N)(C#N)C1(OCC)OCC (stereo not drawn)	19	0	0	0	3	-1
CN1CCN(C(=O)CN(c2cccc(Br)c2)S(=O)(=O)c2ccccc2)CC1	20	0	.	-1	.	4
c1ccc2nc(N3CCCC3)c(N3CCCC3)nc2c1	0	0	99*	0	-10	4
O=C(/C=C/c1c(Cl)cccc1Cl)NCCCn1ccnc1	-4	0	-3	1	4	48*
C=CCNC(=O)C1CCC(=O)N1S(=O)(=O)c1ccc(C)cc1 (stereo not drawn)	5	0	-5	1	67	11
N#Cc1ccc[n+](CC(=O)c2ccc(Cl)cc2)c1	12	0	-7	-1	-14	7
COC(=O)CSc1nc(N)c2c3c(sc2n1)C(c1ccccc1)SC(c1ccccc1)C3 (stereo not drawn)	-13	0	-3	16*	-2	24
Cc1oc(-c2ccc(Cl)cc2)nc1CS(=O)CC(=O)NCc1ccccc1 (stereo not drawn)	0	0	99*	0	-15	3
CCOC(=O)Cc1c(C)nc2c(-c3ccc(Cl)cc3)c[nH]n2c1=O	-2	0	98*	0	-16	2
CS(=O)(=O)c1ccccc1-c1nc(-c2ccc(C(F)(F)F)cc2)no1	16	0	-14	0	-9	-7
O=C(CSc1nnc(NC(=O)C2CC2)s1)NCc1ccc(F)cc1	12	0	1	-1	-10	-1
CC(=O)Nc1ccc(S(=O)(=O)NC2(C(F)(F)F)NC(=O)N(CC(C)C)C2=O)cc1 (stereo not drawn)	17	0	-27	-1	-3	58*
CCCSc1nnc2nc3c(nn12)c1ccccc1n3C	22	0	-11	1	8	50*
CC1=C(C(=O)OC2CCCCC2)C(c2ccccc2)NC(=O)N1 (stereo not drawn)	4	0	97*	0	7	-3
CNC(=O)c1c(NC(=O)c2ccco2)sc2c1CCC2	-24	1	?	-1	-18	26
O=C(NC1CCCc2c1cnn2-c1cc(F)cc(F)c1)c1ccccn1 (stereo not drawn)	-9	5.3*	.	0	123	4
CCC(CO)Oc1cc(NCc2ccc(O)cc2)c2ncn(C(C)C)c2c1 (stereo not drawn)	1	0	99*	0	-5	0
N#Cc1cnc(SCC(=O)NNC(=O)COc2cccc3ccccc23)nc1N	1	-2	.	0	288	39
CC1CCCN(C(=O)C(C)Nc2cc(Cl)ccc2N2CCOCC2)C1 (stereo not drawn)	-12	0	58	-1	3	1
NS(=O)(=O)c1ccc(CCNC(=O)COC(=O)CN2C(=O)C3CCCCC3C2=O)cc1 (stereo not drawn)	6	0	-4	0	-17	1
CCOc1ccc(NC(=O)CCC(=O)NNC(=O)COc2ccc(C)cc2Br)cc1	-7	0	-6	0	6	7
SMILES	VLA-4 inh	Efflux pump mplx	ALR inh	Bfl-1 A1 inh	SUMO Mot1 rescue	AHR activator
Nc1ccc2nc(CCCO)[nH]c2c1	-1	0	99*	0	9	3
O=C(O)c1ccccc1C(=O)NNc1cccc(Cl)n1	0	0	-3	1	127	35
Oc1oc(-c2ccccc2)nc1C=NCc1ccncc1	14	0	22	2	-2	70*
COc1ccc(NC(=O)c2cccnc2)cc1	10	0	-13	-1	33	0
CC(C)C(NC(=O)C12CC3CC(CC(C3)C1)C2)C(=O)NC1=NCCS1 (stereo not drawn)	0	0	-5	1	.	1
Cc1cc(O)c(C(C)C)cc1N=Nc1ccccc1C(=O)O	2	0	54	1	-27	9
C=CCn1c(=NC(=O)CN2C(=O)CCC2=O)sc2cc(S(N)(=O)=O)ccc21	-4	0	98*	0	-16	-1
N[C@@H](Cc1ccccc1)c1nnc(SC/C=C/c2ccccc2)o1	-13	0	3	0	2	4
O=C(Nc1ccc2c(c1)OCCO2)c1ccc2ccccc2n1	6	0	17	-8	.	52*
CCc1c(C2(O)CCCCC2)[nH]c2cc(C(F)(F)F)ccc12	20	0	4	2	325*	34
CN1CCN(C/C(=C2/N=C(c3ccccc3)OC2=O)N(C)C)CC1	-13	0	98*	0	9	-2
Cc1cccc(/C=C/c2nc3ccccc3c(=O)[nH]2)c1	17	0	1	-9	10	-4
CS(=O)(=O)c1cccc(C(=O)Nc2nnc(C3=COCCO3)o2)c1	9	0	99*	1	-8	-5
COc1ccc(NC(=O)CSCC(=O)N(C)Cc2cccc(OC)c2OC)cc1	-5	0	-3	0	41	-1
CC(C)NC(=O)c1cc2nc(-c3ccco3)cc(C(F)(F)F)n2n1	0	0	4	0	2	-3
CC1CCC(NC(=O)c2ccc3c(c2)S(=O)(=O)c2ccccc2C3=O)CC1 (stereo not drawn)	-21	0	11	2	111	7
Cc1n(CC(O)COC2CCCCC2)c2ccccc2[n+]1C (stereo not drawn)	2	0	2	1	-2	-2
CCCC(NC(=O)Cc1c(C)c2cc3c(C)c(C)oc3c(C)c2oc1=O)C(=O)N[C@@H](Cc1ccccc1)C(=O)O (stereo partly drawn)	17	0	-14	-1	-5	0
CCn1cc(CN2CCC(C(=O)Nc3cccc(-c4cccc(OC)c4)c3)CC2)c(C)n1	9	0	1	1	-11	6
COc1ccc(C)cc1NC(=O)C1CC(=O)N(CCc2ccccc2)C1 (stereo not drawn)	11	0	2	0	5	21
O=C(N/N=C/c1cccc2cccnc12)c1ccccc1O	32	0	5	0	188	11
O=C(CN1CCOc2ccccc21)NC1CCN(Cc2ccccc2)CC1	18	0	87*	0	94	15
Cc1ccc2c(cnn2C(=O)CCCC(=O)NCc2ccc(Cl)cc2)c1	22	0	-4	-1	28	7
COc1ccc(C(=O)N/N=C/C(Br)=C/c2ccccc2)cc1	0	0	-17	0	1	16
COc1ccccc1N(C(=O)c1ccco1)C(C(=O)NC1CCCC1)c1ccc(N2CCOCC2)cc1 (stereo not drawn)	-1	0	-2	0	-11	-2
C=CCNC(=S)NC(=O)c1oc2ccccc2c1C	-2	0	26	0	-4	66*
